From PubChem BioAssay AID1159580 (chemical genetic matrix, 2015)
The whole screen tested about 5,500 compounds, of which about 2,000 (36%) were called active. Another 18% or so got no clear call; they are omitted. Rule as the data show it: active = normalized growth mostly below about 0.91 (no sharp cut-off); inconclusive = no clear call, values can overlap the other calls; inactive = mostly above about 0.92. Some of the results follow.

Test: chemical genetic growth profiling, strain panel (AID 1159580);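 also: tested at 20 µM; growth read once vehicle control cultures reached saturation at 30 °C; 1 = growth at the plate median or of vehicle wells; lower values mean less growth of the strain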
Conditions: S. cerevisiae deletion strains, growth OD
[1] = locus YHR030C, strain SLT2, hits give low values
[2] = locus YHR079C, strain IRE1, hits give low values
[3] = locus YJL095W, strain BCK1, hits give low values
[4] = locus YJR066W, strain TOR1, hits give low values
[5] = locus YLR113W, strain HOG1, hits give low values
[6] = locus YNL183C, strain NPR1, hits give low values
[7] = locus YOR231W, strain MKK1, hits give low values
[8] = locus YPL256C, strain CLN2, hits give low values

Measured: normalized growth

Cc1cc2c(s1)Nc1ccccc1N=C2N1CCN(C)CC1
inactive: [1] 0.975 | [2] 0.976 | [3] 1.01 | [4] 0.944 | [5] 1.05 | [6] 0.969 | [7] 1 | [8] 1.03

Cc1ccc2c(c1)C(N1CCN(C)CC1)=Nc1cccnc1N2
inactive: locus YAL040C, strain CLN3, hits give low values 0.99 | locus YCL061C, strain MRC1 (second series), hits give low values 0.989 | locus YDR150W, strain NUM1, hits give low values 0.986 | locus YDR363W, strain ESC2, hits give low values 1.02 | locus YER002W, strain NOP16, hits give low values 1 | locus YGR078C, strain PAC10, hits give low values 0.983 | locus YJR075W, strain HOC1, hits give low values 1 | locus YMR263W, strain SAP30, hits give low values 0.982 | locus YNL128W, strain TEP1, hits give low values 1.09 | locus YNL153C, strain GIM3, hits give low values 0.998 | locus YNL175C, strain NOP13, hits give low values 0.997 | locus YNL197C, strain WHI3, hits give low values 0.988 | locus YNL224C, strain SQS1, hits give low values 1.01 | locus YNL322C, strain KRE1, hits give low values 0.988 | locus YOR083W, strain WHI5 (second series), hits give low values 0.991

COCC1=C(C(=O)OC(C)OC(=O)OC(C)C)N2C(=O)[C@@H](NC(=O)/C(=N\OC)c3csc(N)n3)[C@H]2SC1 (stereo partly drawn)
inactive: locus YAL021C, strain ccr4, hits give low values 0.98 | locus YAL026C, strain drs2, hits give low values 0.967 | locus YAL030W, strain snc1, hits give low values 0.982 | locus YBL061C, strain skt5, hits give low values 0.968 | locus YBR009C, strain hhf1, hits give low values 0.96 | locus YBR023C, strain chs3, hits give low values 0.982 | locus YBR171W, strain sec66, hits give low values 0.968 | locus YBR231C, strain swc5, hits give low values 0.967 | locus YBR279W, strain paf1, hits give low values 0.98 | locus YCL011C, strain gbp2, hits give low values 0.973 | locus YCL016C, strain dcc1, hits give low values 0.982 | locus YCL061C, strain MRC1, hits give low values 0.981 | locus YCL069W, strain vba3, hits give low values 0.976 | locus YCR088W, strain abp1, hits give low values 0.97 | locus YDL005C, strain med2, hits give low values 0.966 | locus YDL040C, strain nat1, hits give low values 0.977 | locus YDR001C, strain nth1, hits give low values 0.97 | locus YDR069C, strain doa4, hits give low values 0.971 | locus YDR137W, strain rgp1, hits give low values 0.93 | locus YDR159W, strain sac3, hits give low values 0.95 | locus YDR195W, strain ref2 0.927 | locus YDR297W, strain sur2, hits give low values 0.979 | locus YDR334W, strain swr1, hits give low values 0.976 | locus YDR335W, strain msn5, hits give low values 0.987 | locus YDR392W, strain spt3, hits give low values 0.919 | locus YEL003W, strain gim4, hits give low values 0.984 | locus YEL037C, strain rad23, hits give low values 0.969 | locus YEL061C, strain CIN8 (second series), hits give low values 0.971 | locus YER015W, strain faa2, hits give low values 0.98 | locus YER016W, strain bim1, hits give low values 0.98 | locus YER111C, strain swi4, hits give low values 0.972 | locus YER155C, strain BEM2 (second series), hits give low values 0.972 | locus YFR010W, strain ubp6, hits give low values 0.964 | locus YGL167C, strain pmr1, hits give low values 0.967 | locus YGL173C, strain kem1, hits give low values 0.968 | locus YGL227W, strain vid30, hits give low values 0.96 | locus YGL240W, strain doc1, hits give low values 0.981 | locus YGL253W, strain hxk2, hits give low values 0.986 | locus YHR013C, strain ard1, hits give low values 0.976 | locus YHR027C, strain rpn1, hits give low values 0.985 | [1] 0.968 | [2] 0.999 | locus YHR142W, strain chs7, hits give low values 0.982 | locus YJL092W, strain hpr5, hits give low values 0.972 | locus YJL095W, strain BCK1 (second series), hits give low values 0.989 | [3] 0.977 | locus YJL115W, strain asf1, hits give low values 0.966 | locus YJL129C, strain trk1, hits give low values 0.974 | locus YJL154C, strain vps35, hits give low values 0.976 | locus YJL164C, strain tpk1, hits give low values 0.998 | locus YJL166W, strain qcr8, hits give low values 0.998 | locus YJL187C, strain SWE1, hits give low values 0.982 | [4] 0.927 | locus YKL160W, strain elf1, hits give low values 0.994 | locus YKR026C, strain gcn3, hits give low values 0.962 | locus YKR091W, strain srl3, hits give low values 0.981 | locus YLL001W, strain dnm1, hits give low values 0.976 | locus YLL026W, hits give low values 0.971 | locus YLL041C, strain sdh2, hits give low values 0.992 | locus YLR027C, strain aat2, hits give low values 0.979 | [5] 0.943 | locus YLR221C, strain rsa3, hits give low values 0.997 | locus YLR258W, strain gsy2, hits give low values 0.978 | locus YLR262C, strain YPT6 (second series), hits give low values 0.987 | locus YLR320W, strain mms22, hits give low values 0.983 | locus YLR342W, strain FKS1, hits give low values 0.973 | locus YLR357W, strain rsc2, hits give low values 0.929 | locus YLR370C, strain arc18, hits give low values 0.956 | locus YLR384C, strain iki3, hits give low values 0.976 | locus YML120C, strain ndi1, hits give low values 0.967 | locus YMR058W, strain fet3, hits give low values 0.981 | locus YMR125W, strain sto1, hits give low values 0.926 | locus YMR129W, hits give low values 0.97 | locus YMR205C, strain PFK2, hits give low values 0.937 | locus YMR231W, strain pep5, hits give low values 0.967 | locus YNL071W, strain lat1, hits give low values 0.986 | [6] 0.945 | locus YNL209W, strain ssb2, hits give low values 0.986 | locus YNL248C, strain rpa49, hits give low values 0.99 | locus YNL322C, strain KRE1 (second series), hits give low values 0.982 | locus YNR049C, strain mso1, hits give low values 0.98 | locus YOR001W, strain rrp6, hits give low values 0.978 | locus YOR070C, strain gyp1, hits give low values 0.976 | locus YOR080W, strain dia2, hits give low values 0.967 | locus YOR083W, strain WHI5, hits give low values 0.993 | locus YOR106W, strain vam3, hits give low values 0.983 | [7] 0.973 | locus YOR265W, strain rbl2, hits give low values 0.982 | locus YOR270C, strain vph1, hits give low values 0.951 | locus YOR290C, strain snf2, hits give low values 0.962 | locus YPL051W, strain arl3, hits give low values 0.994 | locus YPL078C, strain atp4, hits give low values 0.986 | locus YPL106C, strain sse1, hits give low values 0.982 | locus YPL240C, strain hsp82, hits give low values 0.99 | [8] 0.974
